Assay outcomes: PubChem BioAssay, several laboratories
Measles CPE = protection of cells from measles virus; protection (pct of control), % at 4 µM; AID 841; Measles virus-infected cells, CPE protection, absorbance; actives 1.5% (n = 140,000); in the data active = protection mostly above about 24%, no sharp cut-off; inactive = mostly below about 26%
CYP2C9 activ = CYP2C9 (human) activation; recombinant CYP2C9, luciferin-H conversion, luminescence; active compounds read high; factor 1 = untreated enzyme, 0 = blocked; activation factor at 5 µM; actives 1.4% (n = 96,000); AID 1024;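 active = activation factor of 2 or more for CYP2C9 at a 5 µM dose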
CYP2C9 inh = blocks human cytochrome P450 2C9; CYP2C9 Supersomes, luciferin-H conversion, luminescence; actives 20% (n = 96,000); inhibition, % at 5 µM; P11712;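 active = blocking of liver enzyme CYP2C9 beyond about 50% at 5 µM, limit read from the data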
CYP2C19 activ = cytochrome P450 2C19 (human) activation; AID 1025; recombinant CYP2C19, luciferin-H EGE luminescence; active compounds read high; 0 = fully inhibited enzyme, 1 = untreated enzyme; activation factor at 5 µM; 96,000 tested, under 10 active;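 active = activation factor of at least 2 at 5 µM in the primary screen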
Target sequence (P33261 whole entry, looked up): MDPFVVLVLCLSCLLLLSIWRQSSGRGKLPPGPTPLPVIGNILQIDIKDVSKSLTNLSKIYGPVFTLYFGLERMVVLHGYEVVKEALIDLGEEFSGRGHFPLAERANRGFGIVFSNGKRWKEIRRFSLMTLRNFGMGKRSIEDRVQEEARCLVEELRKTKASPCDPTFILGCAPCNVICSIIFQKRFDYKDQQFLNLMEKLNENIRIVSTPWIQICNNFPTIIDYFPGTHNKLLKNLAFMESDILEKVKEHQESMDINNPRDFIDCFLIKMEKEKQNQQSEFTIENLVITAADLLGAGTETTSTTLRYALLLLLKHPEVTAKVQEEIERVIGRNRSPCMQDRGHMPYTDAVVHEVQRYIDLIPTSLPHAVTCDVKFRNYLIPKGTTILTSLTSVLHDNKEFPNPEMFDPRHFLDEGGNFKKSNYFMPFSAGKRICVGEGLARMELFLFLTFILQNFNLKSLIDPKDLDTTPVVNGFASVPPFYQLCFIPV
CYP2C19 inhib = blocks human cytochrome P450 2C19; P33261; CYP2C19 Supersomes, luciferin-H EGE luminescence, 30 min; inhibition, % at 5 µM; actives 21% (n = 96,000);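 active = CYP2C19 inhibition above a set limit at 5 µM in the primary screen, cut at about 50% in these data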
Of the large screens only hits and unclear results are named; the others gave an inactive call. Shown are actives, neighbours in structure and some others; about 22% of the full set was active somewhere.

O=C(Cn1ncn2c(cc3ccccc32)c1=O)NCCC1=CCCCC1	CYP2C19 inhib 99
CC(=O)N(C1=C(O)c2ccccc2C(=O)C1=O)C1CCCCC1	none (no result: CYP2C9 activ, CYP2C9 inh, CYP2C19 activ, CYP2C19 inhib)
c1ccc2nc(N3CCOCC3)c(N3CCOCC3)nc2c1	none
COC(=O)c1ccc(CNC(=O)CNc2cc(C(F)(F)F)ccc2N2CCOCC2)cc1	CYP2C9 inh 95.3
O=c1c2cc3c(cc2[nH]c(=S)n1CCN1CCOCC1)OCO3	none
CCOc1ccc(C2c3c(oc4ccccc4c3=O)C(=O)N2CCCN2CCOCC2)cc1 (configuration not stated)	none
CCC1CCCCN1C(=O)CSc1nnc(-c2ccc3c(c2)OCCO3)o1 (configuration not stated)	CYP2C9 inh 80, CYP2C19 inhib 99
O=C(Nc1cccc(-c2nnc(-c3ccccc3)o2)c1)c1ccc(Br)o1	CYP2C9 inh 69
CCCc1ccc(-c2cc(N)n[nH]2)cc1	none
COc1ccc(CNc2oc(Cc3cccc4ccccc34)nc2C#N)cc1	CYP2C9 inh 96, CYP2C19 inhib 79
O=C(COc1ccc(S(=O)(=O)NC2CCCCC2)cc1Cl)N1CCN(c2ccccc2)CC1	CYP2C9 inh 100, CYP2C19 inhib 68
O=C(NCc1cccs1)C1CCCN(c2ncccn2)C1 (configuration not stated)	CYP2C19 inhib 53
CC(C)(C)OC(=O)N1CCC[C@H]1c1nnc(SCc2ccccc2Cl)o1	none
CC(C)C1Cc2c(sc3[nH]c(=S)n(Cc4ccccc4)c(=O)c23)CO1 (configuration not stated)	CYP2C9 inh 77
CCOc1ccc(-c2nnc(Nc3ccc(OC)c(C(=O)N4CCCCC4)c3)c3ccccc23)cc1	none (no result: CYP2C9 activ, CYP2C9 inh, CYP2C19 activ, CYP2C19 inhib)
CCOC(=O)N1CCC(Nc2ccc3nnc(-c4ccccc4)n3n2)CC1	CYP2C9 inh 93, CYP2C19 inhib 96
CCCS(=O)(=O)NCCc1cc2ccc(OC)cc2[nH]c1=O	none
Cc1cccc(NC(=O)COC(=O)Cc2cccc(C(F)(F)F)c2)c1C	none (no result: CYP2C9 activ, CYP2C9 inh, CYP2C19 activ, CYP2C19 inhib)
O=C(CN1CCCN(S(=O)(=O)c2ccc(Br)s2)CC1)Nc1ccc(Cl)cc1	CYP2C19 inhib 88
O=C(CSc1nc2ccccc2s1)NNC(=S)Nc1ccc(Cl)cc1	none (no result: CYP2C9 activ, CYP2C9 inh, CYP2C19 activ, CYP2C19 inhib)
CCn1c(=O)n(CC)c2cc(S(=O)(=O)N3CCC(c4ccccc4)CC3)ccc21	CYP2C9 inh 68.2
O=c1c(N2CCOCC2)nsn1Cc1ccccc1	none
COc1cc([N+](=O)[O-])ccc1NC(=O)Nc1nc2c(s1)CCCC2	none (no result: CYP2C9 activ, CYP2C9 inh, CYP2C19 activ, CYP2C19 inhib)
CCN(CC)C(=O)C1CCCN(Cc2ccccc2C(F)(F)F)C1 (configuration not stated)	CYP2C19 inhib 58
NC(=O)C(c1ccc(Cl)cc1)c1ccc(Sc2ccc(Cl)cc2)nn1 (configuration not stated)	CYP2C19 inhib 63.4
O=c1c2[nH]c3ccc(F)cc3c2ncn1CCN1CCN(Cc2ccccc2)CC1	none
CCOC(=O)c1nnn(-c2nonc2N)c1CSc1ccccc1	none
Cc1[nH]nc(-c2ccc(O)c(C)c2O)c1Oc1ccccc1	CYP2C9 inh 100, CYP2C19 inhib 100
COc1ccc(/C(C)=N/NC(=O)C2C3CCCCC32)c(OC)c1 (configuration not stated)	none (no result: CYP2C9 activ, CYP2C9 inh, CYP2C19 activ, CYP2C19 inhib)
Cn1c(=O)c(NCCO)c2c3c(cccc31)C(=O)c1ccccc1-2	none
COc1cccc(-c2nn(C)c3sc(C(=O)Nc4ccc5c(c4)OCCO5)cc23)c1	none
O=C(NC1CCCCCC1)C1CCN(S(=O)(=O)c2ccc(F)cc2)CC1	none
CCC(C)(C(=O)NC1CCCC1)N(CC1CCCO1)C(=O)c1ccc2c(c1)OCO2 (configuration not stated)	none
COc1ccc(OC)c(S(=O)(=O)N(C)CC(=O)N2CCc3ccccc3C2)c1	CYP2C9 inh 80, CYP2C19 inhib 68
Cc1cc(C(=O)N/N=C/c2cc(Br)ccc2OC(=O)c2ccccc2)n[nH]1	CYP2C9 inh 61
C=CCN=c1sc(C(=O)OC)cc(=O)n1CC=C	CYP2C19 inhib 52
Cc1nc(N2N=C3/C(=C/c4ccc(F)cc4)CCCC3C2c2ccc(F)cc2)sc1C(=O)N(C)C (configuration not stated)	none
O=S(=O)(Nc1ccc(N2CCOCC2)cc1)c1ccc2ccccc2c1	CYP2C19 inhib 92
COC(=O)c1cccc(Cn2nnc3ccccc3c2=O)c1	CYP2C19 inhib 51.4
CCCC(=O)N(Cc1cc2ccccc2[nH]c1=O)c1ccccc1OC	Measles CPE 38, CYP2C9 inh 87, CYP2C19 inhib 65
CNC(=S)N(Cc1ccc(OC)cc1)C1CC(=O)N(c2ccc(Cl)cc2)C1=O (configuration not stated)	CYP2C19 inhib 63
CN(c1ccccc1C(=O)Nc1ccc(S(=O)(=O)N2CCOCC2)cc1)S(=O)(=O)c1ccccc1	none (no result: CYP2C9 activ, CYP2C9 inh, CYP2C19 activ, CYP2C19 inhib)
O=C(OCCN1CCOCC1)c1cccnc1	none
CCC1CCC/C1=N\NC(=O)CCC(=O)Nc1ccccc1Cl (configuration not stated)	none (no result: CYP2C9 activ, CYP2C9 inh, CYP2C19 activ, CYP2C19 inhib)
CC(C)C(OC(=O)c1nsc(Cl)c1Cl)C(=O)NCc1ccc2c(c1)OCO2 (configuration not stated)	CYP2C9 inh 65
c1ccc(CCn2nnnc2C(c2cccnc2)N2CCN(c3nc4ccccc4s3)CC2)cc1 (configuration not stated)	CYP2C19 inhib 58.7
CS(=O)(=O)N1CCCC(C(=O)NCCCN2CCC(Cc3ccccc3)CC2)C1 (configuration not stated)	none
O=C1CCC2CCCCC2(O)O1 (configuration not stated)	none
COc1ccc(C(=O)Nc2ccc(S(=O)(=O)N3CCCCC3)cc2)cc1OC	none
CCCCn1c(=O)c(-c2ccccc2)c(O)c2ccccc21	none
Cc1sc(NC(=O)c2ccco2)c(C(c2cccnc2)N2CCC(C)CC2)c1C (configuration not stated)	CYP2C9 inh 76.3, CYP2C19 inhib 88.3
CCOc1cc(C)c(Cl)cc1S(=O)(=O)N(CC)CC	CYP2C9 activ 2, CYP2C19 inhib 53
COC(=O)CSC1=C(C#N)C(c2cccc(F)c2)CC(=O)N1 (configuration not stated)	none
COc1ccc(Nc2nc(-c3cccs3)nc3ccccc23)c(OC)c1	none (no result: CYP2C9 activ, CYP2C9 inh, CYP2C19 activ, CYP2C19 inhib)
Cc1ccc(-c2[nH]n3c(=O)c4c(nc3c2C)CCCC4)cc1	Measles CPE 31
Cc1ccc(NC(=O)CS(=O)CC(=O)NCCCN(C)c2ccccc2)cc1 (configuration not stated)	CYP2C9 inh 84.4, CYP2C19 inhib 60.5
NS(=O)(=O)c1cccc(NC(=O)CCSc2ccc(Cl)cc2)c1	none (no result: CYP2C9 activ, CYP2C9 inh, CYP2C19 activ, CYP2C19 inhib)
COC(=O)CSc1nc(-c2ccc(C)cc2)c2c(c1C#N)CCCC2	CYP2C9 inh 55
CCOC(=O)C(NCCc1ccccc1)(NC(C)=O)C(F)(F)F (configuration not stated)	none (no result: CYP2C9 activ, CYP2C9 inh, CYP2C19 activ, CYP2C19 inhib)
CCNC(=O)c1cc(Cl)ccc1OC	none (no result: CYP2C9 activ, CYP2C9 inh, CYP2C19 activ, CYP2C19 inhib)
CC(=O)Oc1c(S(=O)(=O)c2ccc(C)cc2)c(C)nn1-c1ccccc1	CYP2C9 inh 78
O=c1ncn(-c2ccc(F)cc2)c2ncccc12	none
Cc1ccccc1CS(=O)(=O)c1snnc1C	CYP2C19 inhib 55
